Source: PubChem BioAssay (NCATS)
Records with an inconclusive call do not appear. Where a call stands in place of a potency, no number is given. Values without a mark were called inactive. Calls of active or inactive are those of the source. Calls follow the shape of the dose curve; as a rule, active = well fitted curve in the direction sought with a large enough effect; inconclusive = small, poorly fitted or top-dose-only effect, or another doubt; inactive = no such curve, though single readings can be large; an effect the other way counts as inactive or inconclusive.

Legend:
[1] = biological target: Cellular tumor antigen p53 (Homo sapiens) (UniProt P04637); assay: Primary qHTS for small molecule compounds that upregulate eGFP-tagged delta133p53alpha (in N-terminal) cells. (AID 2060322); conditions: NCI-H358 eGFP-delta133p53alpha fluorescence, 24 h; activation: active compounds read high; also: nearly all actives have a fitted effect of over 75% in size; also: potency is read from the fitted curve at half-maximal effect
Method in brief: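 NCI-H358 cells pre-induced 24 h with 10 ng/ml doxycycline to express N-terminal eGFP-delta133p53alpha, then dosed 24 h at 37C without doxycycline; fixed, Hoechst-stained, GFP intensity by laser scanning cytometry, normalized to DMSO (0%) and 57.5 uM 5-azacytidine (100%).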

[2] = biological target: Aldehyde dehydrogenase, mitochondrial (Homo sapiens) (UniProt P05091); assay: qHTS for Inhibitors of the Aldehyde Dehydrogenase Family (ALDH2) Primary screen (AID 2061308); conditions: ALDH2 enzyme inhibition qHTS, 1536-well; series mostly up to 56 µM; also: nearly all actives have a fitted effect of over 55% in size
[3] = biological target: Retinaldehyde dehydrogenase 3 (Homo sapiens) (UniProt P47895); assay: qHTS for Inhibitors of the Aldehyde Dehydrogenase Family (ALDH1A3) Primary screen (AID 2061315); conditions: ALDH inhibition qHTS; series mostly up to 56 µM

Cellular tumor antigen p53 (Homo sapiens), sequence (P04637 whole entry, looked up): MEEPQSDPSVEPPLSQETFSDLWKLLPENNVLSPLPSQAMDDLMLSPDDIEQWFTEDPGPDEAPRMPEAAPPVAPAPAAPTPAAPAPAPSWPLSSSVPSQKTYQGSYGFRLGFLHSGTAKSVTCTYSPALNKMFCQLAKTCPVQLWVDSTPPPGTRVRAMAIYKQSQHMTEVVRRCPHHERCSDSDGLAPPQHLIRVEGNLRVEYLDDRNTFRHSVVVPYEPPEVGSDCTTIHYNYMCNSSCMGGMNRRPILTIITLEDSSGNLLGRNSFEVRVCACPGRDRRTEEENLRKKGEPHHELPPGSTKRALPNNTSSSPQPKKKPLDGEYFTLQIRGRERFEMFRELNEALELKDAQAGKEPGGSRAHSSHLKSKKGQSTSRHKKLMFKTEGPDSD

With `N#Cc1cc(-c2n[nH]c(-c3ccncc3)n2)ccn1` the activation [1] was 4.46%, the Potency [2] was “inactive” and the Potency [3] was “inactive”.
`C=C1CCCC2(C)CCC(C(C)(C)OC3OC(C)C(O)C(O)C3OC(=O)/C(C)=C\C)CC12` (centres undefined) was tested, and the activation [1] was -19.8%, the Potency [2] was “inactive” and the Potency [3] was “inactive”.
In the case of `CCCCc1nc(C)c(CC(=S)N(C)C)c(=O)n1Cc1ccc(-c2ccccc2-c2nn[nH]n2)cc1`, the activation [1] is reported as 18.1%, the Potency [2] is reported as “inactive” and the Potency [3] is reported as “inactive”.
In the case of `C/C(=C/CO)CCC1C(C)CCC2C(C)(C)CCCC12C` (centres undefined), the activation [1] is reported as -9.92%, the Potency [2] is reported as “inactive” and the Potency [3] is reported as “inactive”.
In the case of `COc1ccc(C2(O)c3ccccc3NC(=O)C2O)cc1` (centres undefined), the activation [1] is reported as -3.82%, the Potency [2] is reported as “inactive” and the Potency [3] is reported as “inactive”.
For `CC(C)C(C)C(O)C1CC23CC(=O)C4(O)C(=C2CCC3C1C)C=CC1(O)CC(O)CCC14C` (centres undefined), the activation [1] was 15.3%, the Potency [2] was “inactive” and the Potency [3] was “inactive”.
In the case of `O=C(NCCO)c1cccc(-c2cc(Nc3ccc(OC(F)(F)F)cc3)ncn2)c1`, the activation [1] is reported as 1.79%, the Potency [2] is reported as “inactive” and the Potency [3] is reported as “inactive”.
With `COc1ccc(/C=C/C(=O)O[C@@H]2[C@@H](O)[C@H](C)O[C@@H](OC3C4C=COC(O[C@@H]5O[C@H](CO)[C@@H](O)[C@H](O)[C@H]5O)C4C4(CO)OC34)[C@@H]2O)cc1OC` (some centres undefined) the activation [1] was -13%, the Potency [2] was “inactive” and the Potency [3] was “inactive”.
In the case of `C=CC1C(O[C@@H]2O[C@H](CO)[C@@H](O)[C@H](O)[C@H]2O)OC=C(C(=O)OC)C1Cc1nccc2c1[nH]c1ccccc12` (some centres undefined), the activation [1] is reported as 19.6%, the Potency [2] is reported as “inactive” and the Potency [3] is reported as “inactive”.
For `C=C1C(OC(C)=O)C(=O)C2C(C)(C)C(O)CCC2(C)C1CC(OC(C)=O)/C(C)=C/COC(C)=O` (centres undefined), the activation [1] was -14.5%, the Potency [2] was “inactive” and the Potency [3] was “inactive”.
In the case of `Cc1cc2c(F)c(Oc3ncnn4cc(OCC(C)O)c(C)c34)ccc2[nH]1` (centres undefined), the activation [1] is reported as -26.8%, the Potency [2] is reported as “inactive” and the Potency [3] is reported as “inactive”.
For `COc1ccc(-n2c(=O)[nH]c3cc(C(=O)NCc4ccc(Cl)cc4)sc3c2=O)nc1OC`, the activation [1] was -16.1%, the Potency [2] was “inactive” and the Potency [3] was “inactive”.
For `CCNC(=O)Nc1ccc(-c2nc3c(c(N4CCOCC4C)n2)CCN(C2COC2)C3)cc1` (centres undefined), the activation [1] was 12.4%, the Potency [2] was “inactive” and the Potency [3] was “inactive”.
With `C/C(=C\CCC(C(=O)O)C1CCC2(C)C3=C(CCC12C)C1(C)CCC(=O)C(C)(C)C1CC3)C(=O)O` (centres undefined) the activation [1] was 1.53%, the Potency [2] was “inactive” and the Potency [3] was “inactive”.
In the case of `COC(=O)c1[nH]c(=O)c2ccccc2c1-c1ccc[nH]1`, the activation [1] is reported as -11.6%, the Potency [2] is reported as “inactive” and the Potency [3] is reported as “inactive”.
For `C=C(CCO)C(=O)OCC1OCC(OC(=O)C(=C)CCO[C@@H]2O[C@H](COC(=O)C(=C)CCO[C@@H]3O[C@H](CO)[C@@H](O)[C@H](O)[C@H]3O)[C@@H](O)[C@H](O)[C@H]2O)C(O)C1O` (some centres undefined), the activation [1] was 11.5%, the Potency [2] was “inactive” and the Potency [3] was “inactive”.
With `CC1CCC2(C)C(CC(O)C(O)C23CO3)C1(C)CCC1=CC(O)OC1=O` (centres undefined) the activation [1] was -2.29%, the Potency [2] was “inactive” and the Potency [3] was “inactive”.
With `O=C(CCCCCCCCC#CI)Oc1ccccc1` the activation [1] was -8.33%, the Potency [2] was “inactive” and the Potency [3] was “inactive”.
With `Cc1ccc(F)cc1C(=O)Nc1ccc(C(=O)N2Cc3cccn3Cc3ccccc32)c(Cl)c1` the activation [1] was 1.67%, the Potency [2] was “inactive” and the Potency [3] was “inactive”.
In the case of `C=C1CC2[C@]3(C)C(=C(O)C(=O)[C@@]2(C)[C@]2(C(=O)OC)C(=O)C(C)OC(=O)[C@@]12C)C(C)(C)C(=O)CC3O` (some centres undefined), the activation [1] is reported as 18.3%, the Potency [2] is reported as “inactive” and the Potency [3] is reported as “inactive”.
`COC1=CC(=O)O[C@@H](CCc2ccccc2)[C@@H]1O` was tested, and the activation [1] was -13%, the Potency [2] was “inactive” and the Potency [3] was “inactive”.
For `CC(=O)C1=CCC2C3CCC4CC(O[C@@H]5O[C@H](CO)[C@@H](O[C@@H]6O[C@@H](C)[C@H](O)[C@@H](O)[C@H]6O)[C@H](O)[C@H]5O[C@@H]5O[C@H](CO)[C@@H](O)[C@H](O)[C@H]5O)CCC4(C)C3CCC12C` (some centres undefined), the activation [1] was -10.7%, the Potency [2] was “inactive” and the Potency [3] was “inactive”.
In the case of `CC(=O)OC[C@]1(O)[C@H]2[C@H](OC(=O)CC(C)C)OC=C(CO[C@@H]3O[C@H](CO)[C@@H](O)[C@H](O)[C@H]3O)[C@H]2C[C@@H]1O`, the activation [1] is reported as -1.79%, the Potency [2] is reported as “inactive” and the Potency [3] is reported as “inactive”.
In the case of `CC(C)(C)c1ccc(NC(=O)N2CCN(c3ncccc3Cl)CC2)cc1`, the activation [1] is reported as -11.5%, the Potency [2] is reported as “inactive” and the Potency [3] is reported as “inactive”.
For `CC(C)CC(c1c(O)c(C=O)c(O)c(C=O)c1O)C1CCC(C)(O)C2CC(C(C)(C)O)CCC12C` (centres undefined), the activation [1] was 22.3%, the Potency [2] was “inactive” and the Potency [3] was “inactive”.
For `CC1(C)CC[C@]2(C(=O)O[C@@H]3O[C@H](CO)[C@@H](O)[C@H](O)[C@H]3O)CC[C@]3(C)C(=CCC4[C@@]5(C)C[C@H](O)[C@H](O[C@@H]6O[C@H](C(=O)O)[C@@H](O)[C@H](O)[C@H]6O)[C@@](C)(CO)C5CC[C@]43C)C2C1` (some centres undefined), the activation [1] was -11.6%, the activity change, negative = inhibition [2] was 12.5% [at 11.2 µM] and the activity change, negative = inhibition [3] was 11% [at 11.2 µM].
For `OCC(CO[C@@H]1O[C@H](CO)[C@@H](O)[C@H](O)[C@H]1O)c1ccc2c(c1)OCO2` (some centres undefined), the activation [1] was 24.1%, the Potency [2] was “inactive” and the Potency [3] was “inactive”.
In the case of `COC1C(OC(=O)/C=C/C=C/C=C/C=C/C(=O)O)CCC2(CO2)C1C1(C)OC1CC=C(C)C` (centres undefined), the activation [1] is reported as 10.7%, the Potency [2] is reported as “inactive” and the Potency [3] is reported as “inactive”.
In the case of `COC(=O)C1(C)c2[nH]c3ccccc3c2CCN1C(=O)CCl` (centres undefined), the Potency [1] is reported as 30.1 µM (active), the Potency [2] is reported as “inactive” and the Potency [3] is reported as “inactive”.
In the case of `C=C(C)[C@@H]1CC[C@]2(C(=O)O)CC[C@]3(C)C(CCC4[C@]5(C)C(CC[C@]43C)C(C)(C)[C@@H](O)[C@@H]5C(=O)O)C12` (some centres undefined), the activation [1] is reported as -18.3%, the Potency [2] is reported as “inactive” and the Potency [3] is reported as “inactive”.
In the case of `CC1(C)CC[C@]2(C(=O)O[C@@H]3O[C@H](CO)[C@@H](O)[C@H](O)[C@H]3O)CC[C@]3(C)C(=CCC4[C@@]5(C)C[C@@H](O)[C@H](O)C(C)(C)C5CC[C@]43C)C2[C@@H]1O` (some centres undefined), the activation [1] is reported as -8.04%, the Potency [2] is reported as “inactive” and the Potency [3] is reported as “inactive”.
For `CC1C(=O)OCC2=CC[N+]3([O-])CCC(OC(=O)C(C)(O)C1(C)O)C23` (centres undefined), the activation [1] was 24.1%, the Potency [2] was “inactive” and the Potency [3] was “inactive”.
`C=CC(C)(CC/C=C(\C)C(=O)OC)OC1OC(COC(=O)CC(C)(O)CC(=O)O)C(OC2OC(CO)C(O)C(O)C2O)C(O)C1O` (centres undefined) was tested, and the activation [1] was -11.5%, the Potency [2] was “inactive” and the Potency [3] was “inactive”.
For `C=C1CC[C@@H]2[C@](C)(CO)[C@H](O)CC[C@@]2(C)[C@@H]1C/C=C1/C(=O)OC[C@@H]1O`, the Potency [1] was 11.7 µM (active), the Potency [2] was “inactive” and the Potency [3] was “inactive”.
In the case of `CC1(C)CCCC2(C)C(CO)C3CCC2C31` (centres undefined), the activation [1] is reported as 24.1%, the Potency [2] is reported as “inactive” and the Potency [3] is reported as “inactive”.
For `CCC(NC(=O)CC(NC(=O)C(CO)NC(=O)C(CC)NC(=O)c1ccc[nH]1)c1ccccc1)C(=O)O` (centres undefined), the activation [1] was 23.7%, the Potency [2] was “inactive” and the Potency [3] was “inactive”.
With `C[C@]1(OC(=O)/C=C/c2ccccc2)C[C@H](O)[C@]2(O)C=CO[C@@H](O[C@@H]3O[C@H](CO)[C@@H](O)[C@H](O)[C@H]3O)C12` (some centres undefined) the activation [1] was -18.3%, the Potency [2] was “inactive” and the Potency [3] was “inactive”.
In the case of `C/C=C(\C)C1C(C)=CC2CCC(OS(=O)(=O)O)C(C)C2C1/C=C/C=C/C(=O)O` (centres undefined), the activation [1] is reported as 0.893%, the Potency [2] is reported as “inactive” and the Potency [3] is reported as “inactive”.
